Columns and labels:
Test in all cases: PBM binding z-score (relative to random genomic background probes); higher = stronger binding; sequences stand for … in GC…GCGATTGACAGCGTAGAATGAAGG
[1] = system: PPARg:RXRa DBDmut IVT, anti-RXR (DBD mutation: RXRa K156A/R161A, NR concentration 270 nM, RXRa partner concentration 90 nM)
Outline: (§1)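 Regression normalization was applied to scanned fluorescence from custom Agilent 4×180K protein-binding microarrays. Before scanning, arrays were incubated 1 h with ligand-free nuclear receptor dimers, and binding was detected with antibodies against each partner (one per run). Binding z-scores use the random background probes as reference.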

[2] = system: PPARg:RXRa IVT, anti-PPARg (NR concentration 270 nM, RXRa partner concentration 90 nM)
Outline: as §1

[3] = system: PPARg DBDmut:RXRa IVT, anti-PPARg (DBD mutation: PPARg1 K132A/R137A, NR concentration 270 nM, RXRa partner concentration 90 nM)
Outline: as §1

[4] = system: PPARg DBDmut IVT, anti-PPARg (DBD mutation: PPARg1 K132A/R137A, NR concentration 270 nM)
Outline: as §1

[5] = system: PPARg homodimer (NR concentration 180 nM)
Outline: as §1

[6] = system: PXR:RXRa (NR concentration 270 nM, RXRa partner concentration 90 nM)
Outline: as §1

[7] = system: PXR homodimer (NR concentration 270 nM)
Outline: as §1

[8] = system: RARa:RXR (NR concentration 270 nM, RXRa partner concentration 90 nM)
Outline: as §1

[9] = system: RARa homodimer (NR concentration 270 nM)
Outline: as §1

[10] = system: RARb:RXRa (NR concentration 270 nM, RXRa partner concentration 90 nM)
Outline: as §1

Sequence	PBM binding z-score [1]	PBM binding z-score [2]	PBM binding z-score [3]	PBM binding z-score [4]	PBM binding z-score [5]	PBM binding z-score [6]	PBM binding z-score [7]	PBM binding z-score [8]	PBM binding z-score [9]	PBM binding z-score [10]
TCTGCTAGGTCAACGATTGTCAGCTAATCTGCTA	4.14	4.13	0.817	0.395	0.734	1.19	-0.478	1.86	-1.01	4.03
TGAATGAGGTTATAAGATCAGCGAACGTTGCAAA	1.18	2	0.4	-0.321	-0.104	0.634	-0.373	1.33	-0.341	1.06
CCCGAAAGGTCGGTTGAGGTGAGTATACGGATAA	0.203	0.845	-0.316	-0.0998	1.28	3.49	0.481	2.51	0.922	3.33
TCTGCTAGGTCAGTTGGTCAGTTAACGAGCTGCC	2.93	2.98	1.52	0.61	0.428	-0.000879	-0.602	0.398	-1.15	3.3
CGAACTAGGTCAAGGTCAGTGAATCTCCGCACGC	7.95	8.28	1.6	0.259	3.84	3.45	1.03	3.61	1.62	4.86
TCTATTAGTCGAAGGGCAACCGACGAGTCCGTTT	2.28	0.642	0.468	0.866	0.702	0.597	0.535	0.379	0.63	1.36
ATCTCTATGTAACAAGTTCAGTGAAAGAGAGGAC	-0.367	0.29	1.13	0.92	0.596	1.35	1.37	0.511	0.404	1.08
AGAATGAGGTTATACGTAGATCAGTGAAGAAAGT	3.57	2.11	1.37	1.44	0.559	1.15	0.463	1.56	0.81	1.39
GATACAGGGTCAGCCAGAGGCCAGAGTATGGAAA	1.1	2.63	0.315	-0.142	2.32	3.4	-0.204	4.58	0.402	4.19
CCTCGCAGGCCAATCTGGGTCACTCAAGGCTTGA	3.89	4.74	-0.647	-1.36	0.567	1.21	-0.402	1.75	-0.288	1.67
CCTTACGTGTCACTCCAGGTTATAGCATCGGAGT	1.84	1.44	0.74	0.788	1.64	1.44	0.593	0.864	1.76	1.16
CATACGGGGTCAGCTAGGCCAGAGTAGGGACGGC	2.55	4.45	1.49	1.86	2.4	4.79	0.529	5.51	0.858	4.84
GCTTGTAGATCATGGTTAAGAAAGACTAAGCTAA	0.856	0.283	0.687	-0.0333	0.17	-0.334	-0.29	-0.161	-0.00288	-0.371
CTCGAGAGGTCGTGCTCAGGTGAGTATACCAAAC	0.51	1.53	-0.297	-0.226	0.544	3.09	0.214	3.6	-0.876	2.79
TCGAGTAGGTTATCAATGGGGCATTCAGCTTTCT	3.08	1.84	-0.103	-0.254	-0.00524	0.223	-0.333	0.202	-0.0483	0.739
TCGAGTAGGTTAGTCTGGGCATTCAGCCAACATA	1.92	1.79	-0.593	-0.623	-0.00252	-0.302	-0.724	-0.271	-0.668	-0.185
TCAGACAGGTGAAGGTACCTCAGGTACGCAGTCG	1.89	0.885	0.0512	-0.186	0.265	0.248	-0.155	0.888	-0.298	0.914
ACTAGCAGGCCTAGTTTGGGTCACTCAAACAAAG	-0.402	0.669	-0.351	-1.26	-0.416	0.282	-0.591	1.1	-0.718	0.83
ACTAGAAGGCCAAGTTTGGGTCACTCAAACAAAG	0.0334	1.25	-0.516	-0.287	0.742	1.2	-0.219	2.15	-0.267	2.71
ATCGACAGGTCGAGGTGAGTATAGAGAAAGGGAA	-0.576	0.778	-0.0493	-0.0748	0.551	0.0775	0.0221	0.649	0.423	1.69
ACAGACAGGTGATGAAGGTAACTCATGCTATCAT	0.199	0.711	-0.0414	-0.123	-0.0711	-0.216	-0.133	-0.118	0.279	0.221
TCTTGTAGATCAAAGGTAAAGAAAGCCGAAGCCT	2.51	2.4	0.0443	-0.451	0.519	0.378	0.111	0.715	-0.116	0.397
TTACCAAGGTGAAAGGTCGTCGATGCACGCCTTG	2.84	5.42	0.568	0.68	1.99	4.17	-0.076	6.52	-0.215	3.27
TCATATACGTAAATGCTAGGTGAAAGTCCGATCT	2.16	0.926	0.89	1.72	0.664	0.565	0.25	0.743	0.987	0.357

Reference: the supplement of paper PMC6555819
